Screening data: PubChem BioAssay, several laboratories
Only some compounds are listed: those with a hit (about 1.4% of all), similar ones and a draw of the others.
MRP reversal: MRP-mediated drug resistance reversal | differential viability (reversal), % at 10 µM | hit rate 0.04% among 85,000 | H69AR cells + 2 uM doxorubicin, CellTiter-Glo, 72 h;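 active = viability drop by adding the cancer drug above about 55%, with treated viability meeting a 40% cutoff, limit read from the data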;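 also: viability without doxorubicin minus viability with 2 µM doxorubicin for each compound; larger differential means the compound sensitizes cells more to doxorubicin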
IL1B NFkB inh: blocks IL-1B driven NFkB nuclear translocation in HUVEC cells | hit rate 0.43% among 94,000 | inhibition, % at 2 µM | HUVEC IL-1B NFkB p65 nuclear translocation imaging;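 active = inhibition above about 30% together with a positive call from visual inspection of the well image, limit read from the data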;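 also: nuclear over cytoplasmic p65 intensity ratio measured by imaging; 0% = IL-1B stimulated DMSO wells and 100% = unstimulated DMSO wells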
IL1B cytotox: toxic to HUVEC cells under IL-1B stimulation | HUVEC cell count loss, Hoechst imaging, IL-1B stimulated | cell count reduction, % at 2 µM | hit rate 0.41% among 94,000 | AID 845;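 active = cell count reduction more than 3 SD above the screen-wide mean, cut at about 70% in these data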;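 also: normalized per plate to untreated control cells as the no-loss baseline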
SDO1 yeast rescue: sdo1-depleted yeast growth rescue; hit rate 0.21% among 140,000; S. cerevisiae sdo1-depleted JHY4D growth rescue, OD600 30 h; hits give high values; pdr5 snq2 efflux-pump mutant strain; z-score at 10 µM;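 active = z-score above 3 at both the 24 hr and the 30 hr optical density reads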;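 also: z-score against mean and SD of all compound wells on the same plate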
NFkB transloc pot: enhances IL-1B driven NFkB nuclear translocation. HUVEC IL-1B NFkB p65 nuclear translocation imaging. activation, % at 2 µM. hit rate 0.3% among 94,000. AID 819;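 active = activation above 40%, about the mean plus 3 SD, also judged a hit on visual image review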;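 also: percent activation is computed from the nuclear over cytoplasmic p65 intensity ratio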
MRP1 act: MRP-1 activation. H69AR cells + doxorubicin, viability rescue, CellTiter-Glo. viability increase, % at 10 µM. hit rate 0.61% among 140,000. AID 799;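 active = viability gain under doxorubicin at or above a set limit, the compound median plus 3 SD, cut at about 4.7% in these data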;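 also: MRP-1 overexpressing cells given doxorubicin 25 µM after compound pretreatment; 18-22 h compound pretreatment then 72 h with doxorubicin before readout; 0% = doxorubicin-only wells and 100% = vehicle-treated cells without doxorubicin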
SDO1 rescue DR: SDO1-depleted yeast growth rescue confirmation. shares compounds with SDO1 yeast rescue. AID 949. S. cerevisiae JHY4D (SDO1-depleted) growth rescue, OD600, 30 h; hits give high values; efflux-deficient strain, SNQ2 and PDR5 mutated. hit rate 44% among 440. OD recovery (no concentration beside the values);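 active = yeast growth recovered at 30 hours, either rising with dose fitted slope above 0.001 or with average optical density gain above 0.07, some results past the limit were not filed as active; inactive = growth falling with dose or no effect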;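 also: gain in OD600 from 0 h to 30 h averaged across all seven doses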
An asterisk follows results filed as active; . = no result shown; ! = not active in a repeat.

SMILES	MRP reversal	IL1B NFkB inh	IL1B cytotox	SDO1 yeast rescue	NFkB transloc pot	MRP1 act	SDO1 rescue DR
COC(=O)C1(C(=O)OC)NOC2C(=O)N(c3ccccc3)C(=O)C21 (stereo not given)	.	-2	-3	7.8*	2	-1	0.092*
CCOc1ccc(NC(=O)N2CCC(C(N)=O)(N3CCCCC3)CC2)cc1	.	7	3	13*	-7	0	0.066
Cc1sc2cc(-c3cccc([N+](=O)[O-])c3)c(-c3cccc([N+](=O)[O-])c3)c[n+]2c1C	.	.	.	1.3	.	-1	.
COc1cccc(OC)c1C(=O)N1CCN=C1SCc1cccnc1	4	-30	14	0.97	30	0	.
O=C(CSc1nnc(CNc2cccc(Cl)c2)o1)OC1CCCCC1	-18	3	-5	12*	-3	-1	0.09*
O=C(Cn1c(COc2ccccc2)nc2ccccc21)Nc1cc(Cl)cc(Cl)c1	.	.	.	-0.29	.	-3	.
CCc1c(C)sc(NC(=O)c2cc(-c3ccc(O)cc3)on2)c1C#N	-10	-10	10	-1.6	10	-2	.
COc1ccccc1/C=C/C(=O)NC(=S)Nc1ccc(S(=O)(=O)N(C)c2ccccc2)cc1	.	-10	0	2	10	-3	0.047
CCOC(=O)COc1ccc(Br)cc1C1NC(=O)NC(C)=C1C(=O)NCc1ccccc1 (stereo not given)	16	14	-1	0.86	-14	-4	.
O=C(Nc1ccc(N2CCOCC2)cc1)C1CCCN(S(=O)(=O)c2cccc(C(F)(F)F)c2)C1 (stereo not given)	8	-27	-4	0.61	27	-4	.
Cc1ccccc1NC(=O)CCN1C(=O)CSC1=O	8	-3	-26	0.21	3	2	.
C=CCN=C(C)C1=C(O)C(C)OC1=O (stereo not given)	.	.	.	14*	.	4	0.097*
CSc1cc(C)n(-c2ccc(Cl)cc2)c(=S)c1C(C)=O	.	3	0	11*	-3	-2	0.05
O=C(CNC(=S)N(Cc1ccccc1)Cc1cccnc1)NC1CCCCC1	.	.	.	0.94	.	-3	.
CSCC[C@H](NC(=O)OC(C)(C)C)c1nnc(SCC(N)=O)o1	4	.	.	9.6*	.	-2	0.046*
Cc1ccc(C(=O)N(Cc2ccc3c(c2)OCO3)Cc2nc3ccccc3c(=O)[nH]2)cc1	-1	-4	-6	8.5*	4	-2	0.091*
Cc1cc(C)c(-c2csc(NC(=O)COC(=O)c3ccc4c(c3)OCO4)n2)c(C)c1	.	.	.	0.97	.	-4	0.054
O=C(NCCc1ccccc1)c1ccnc(/C=N/O)c1	0	-10	-38	8*	10	0	0.029
Cc1onc(-c2c(F)cccc2Cl)c1C(=O)Nc1nnc(C2CC2)s1	-4	-8	16	0.03	8	0	.
COc1ccc(OCC(=O)Nc2cccc(C(=O)Nc3ccccc3C(=O)O)c2)cc1	.	.	.	1.1	.	-1	.
Cc1ccc(N=Cc2c(O)n(-c3nccs3)c(=O)c3ccccc23)cc1	.	.	.	-0.61	.	3	.
O=C(/C=C(/c1ccc(Cl)cc1)n1cncn1)c1ccccc1	.	.	.	-0.58	.	-1	.
COc1cc(/C=N/NC(=O)CCC(=O)NCc2ccccc2)cc(OC)c1OC	.	.	.	4.5*	.	-2	0.095*
COc1ccc(N2CCN(C(=O)C3COc4ccccc4O3)CC2)cc1 (stereo not given)	27	-12	-2	0.43	12	-1	.
COC(=O)c1c(C)[nH]c(C(=O)/C=C/c2cccc(Cl)c2)c1C	.	.	.	11*	.	-5	0.052
SMILES	MRP reversal	IL1B NFkB inh	IL1B cytotox	SDO1 yeast rescue	NFkB transloc pot	MRP1 act	SDO1 rescue DR
O=C(C1CCCN(CCCc2ccccc2)C1)N1CCCCC1 (stereo not given)	.	.	.	0.43	.	-3	.
CSc1nc(N)nc(SCC(=O)c2ccc(C)cc2)c1C#N	-4	-21	-15	1.3	21	-3	0.076*
COc1cc(C(=O)Nc2ccc(Br)cc2C(=O)c2cc(OC)c(OC)c(OC)c2)cc(OC)c1OC	.	4	-12	0.2	-4	-3	.
CCOC(=O)c1ccc(NC(=O)c2ccccc2C)cc1	.	.	.	-0.77	.	2	.
COCCN1C(=O)C(O)=C(C(=O)c2ccco2)C1c1cccc(Oc2ccccc2)c1 (stereo not given)	-6	-8	-20	9*	8	-3	0.076*
COc1ccc(C(CC(=O)O)NC(=O)COc2ccc(C)cc2)cc1OC (stereo not given)	-2	.	.	0.85	.	-2	.
O=C(CSc1nnnn1-c1ccccc1)Nc1nc(-c2ccccc2)ns1	3	13	-17	2	-13	1	0.071*
Cc1cc(NC(=O)c2cccs2)n(-c2ccccc2)n1	3	-12	4	3.5*	12	-1	0.083*
COc1ccc(C(C2C(=O)CC(C)(C)CC2=O)C2C(=O)CC(C)(C)CC2=O)cc1COCC(F)(F)F	.	.	.	14*	.	-1	0.082*
COc1ccc(OCC(O)Cn2c(Nc3ccccc3)nc3c2c(=O)n(C)c(=O)n3C)cc1 (stereo not given)	-5	0	-14	1.2	0	-1	0.052*
O=C(CSc1cccc(C(F)(F)F)c1)Nc1ccc(Cl)cc1Cl	.	-12	-68	-0.74	12	0	.
COc1cc(/C=N/NC(=O)CCn2c3ccccc3c3ccccc32)cc(OC)c1OC	.	.	.	0.28	.	1	.
COc1ccc2c(c1)CCc1c(C(=O)NCCc3ccc(OC)c(OC)c3)noc1-2	17	-19	-10	0.22	19	-2	0.037
O=[N+]([O-])C(=C1Nc2ccccc2N1)/C(Cl)=C(/Cl)Br	.	.	.	-0.57	.	-3	.
CCN1CCN(CC(O)COCCOc2ccc(Br)cc2)CC1 (stereo not given)	.	.	.	6.9*	.	-1	0.041
CC(=O)c1ccc(NC(=S)NNC(=O)c2ccncc2)cc1	.	.	.	1.8	.	-1	.
CCOC(=O)C1CCCN(C(=O)Nc2cccc(Cl)c2)C1 (stereo not given)	1	-36	-33	2.3	36	-1	0.065
O=C(COC(=O)/C=C/c1ccccc1[N+](=O)[O-])Nc1ccc(OC(F)F)cc1	.	.	.	11*	.	0	0.067
